Measurements as given in PubChem BioAssay (NCI).
Compounds without any hit were thinned out: in the full panel of roughly 83,000, 20% have a hit.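 Method: cells in 96-well plates; compound added at one concentration; 48 h incubation; percent growth measured; values under 10 scored active.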 Activity calls are given as the source filed them.

The compounds below were run on KM12 colon (assay: NCI-60 one-dose screen, 48 h (100 = growth as untreated, 0 = no growth, -100 = all killed)). Details: 10 µM unless noted.
For `Nc1nc(SCc2cccc([N+](=O)[O-])c2)c2[nH]cnc2n1`, the growth was 99.8% (inactive). With `N/C(=N\c1nc2ccccc2[nH]1)NC(=O)Cc1cccc2ccccc12` the growth was 82% (inactive). In the case of `O=C1NC(=O)c2cc([N+](=O)[O-])cc3cccc1c23`, the growth is reported as 105% (inactive). With `COc1ccc(C2CC(c3cc(OC)c(OC)c(OC)c3)=NN2C(C)=O)cc1OCC(=O)Nc1nc2ccc(C(F)(F)F)cc2s1` (configuration not stated) the growth was 64.5% (inactive). With `O=C(N/N=C/c1ccc([N+](=O)[O-])cc1)c1ccc(Br)o1` the growth was 126% (inactive). With `O=C(NCc1ccccc1)C(Cl)Cl` the growth was 101% (inactive). With `COc1cc2c(c(OC)c1OC)-c1ccc(NNC(N)=S)c(=O)cc1[C@@H](NC(C)=O)CC2` the growth was -35.6% (active). With `CC(C)OC(=O)Nc1cc(F)c(F)cc1F` the growth was 101% (inactive). In the case of `Nc1cc(C(=O)O)[nH]c(=S)n1`, the growth is reported as 98.9% (inactive). With `COc1ccc(OC)c(NC=O)c1` the growth was 109% (inactive). `ClC1=C(Cl)C(Cl)=C(Cl)C1=Cc1ccccc1` was tested, and the growth was -84.7% (active). In the case of `O=C(O)c1cc([N+](=O)[O-])ccc1Br`, the growth is reported as 101% (inactive). In the case of `COC(=O)c1cc2c(=O)[nH]cc3c2c(n1)CCC3`, the growth is reported as 106% (inactive). For `CCN=C1C=CC(=C(c2ccc(N(CC)CC)cc2)c2ccc(N(CC)CC)cc2)c2ccccc21`, the growth was -86.2% (active). `O=c1[nH]c(CN2CCN(c3cccc(Cl)c3)CC2)nc2cc(Cl)ccc12` was tested, and the growth was 99% (inactive). In the case of `c1ccc2c(c1)CN(CCCN1CCOCC1)C2`, the growth is reported as 102% (inactive). For `Nc1cc(NN=C(c2ccc(O)cc2)c2ccc(O)cc2)c([N+](=O)[O-])cc1[N+](=O)[O-]`, the growth was 71.5% (inactive).
